High-throughput results (PubChem BioAssay)
Shown are actives, neighbours in structure and some others; about 19% of the full set was active somewhere.
KB-V1 MDR tox: KB-V1 MDR subline cytotoxicity | KB-V1 MDR cells viability, CellTiter-Glo, 72 h | AID 1347076 | Potency, µM (top dose mostly 46.1 µM), most hits filed as cytotoxic | 400,000 tested, 3.4% active; note: nearly all actives have a fitted effect of over 60% in size
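Readout: CellTiter-Glo luminescence, 10 min after addition. Cells: KB-V1 MDR subline, 72 h at 37 degrees C with compound. Analysis: corrected, normalized data fitted to concentration-effect curves.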
TDP1 cell CPT: growth inhibition of DT40 Tdp1-/-;hTDP1 cells with camptothecin (screen for TDP1 inhibitors) | AID 686979 | Potency, µM (top dose mostly 46.2 µM), hits mostly inhibitors | chicken DT40 Tdp1-/-;hTDP1 cells + 20 nM CPT, ATP luminescence, 48 h | 420,000 tested, 12% active; note: nearly all actives have a fitted effect of over 55% in size
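Cell growth measured by CellTiter-Glo luminescence after a minimum 48 h, 37 C compound exposure with 20 nM CPT in Tdp1-knockout DT40 cells stably expressing hTDP1, seeded 400/well; qHTS titration format.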
TDP1 cell noCPT: qHTS for Inhibitors of human tyrosyl-DNA phosphodiesterase 1 (TDP1): qHTS in cells in absence of CPT; DT40 Tdp1-/- hTDP1 cells, no CPT, ATP luminescence, 48 h; Potency, µM (series often up to 46.2 µM), most hits filed as inhibitors; 420,000 tested, 15% active; AID 686978, 2013; note: nearly all actives have a fitted effect of over 55% in size
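Chicken DT40 Tdp1-/- cells stably complemented with human TDP1 were seeded at 400 cells/well with DMSO in place of 20 nM camptothecin. After compound pinning, cells grew at least 48 hr at 37 °C; viability read by CellTiter-Glo luminescence.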
HT1080 IDH1KD tx: kills HT-1080 cells with IDH1 knockdown; HT-1080 IDH1 knockdown viability, ATP luminescence, 48 h; Potency, µM (doses to about 46.1 µM), hits mostly cytotoxic; 360,000 tested, 2% active; AID 686971
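CellTiter-Glo luminescence after 48 h compound exposure at 37 degrees C of IDH1-knockdown HT-1080 cells in 5% FBS RPMI. %Activity scaled between DMSO wells and cell-free media wells, with curves fitted and assigned curve classes.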
HT1080-NT tox: kills 2HG-producing HT-1080-NT fibrosarcoma cells; 360,000 tested, 1.6% active; Potency, µM (titrated, usually from 46.1 µM), usual class: cytotoxic; HT-1080-NT fibrosarcoma viability, CellTiter-Glo ATP luminescence, 48 h;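 note: NT is the 2HG producing partner of a matched IDH1 knockdown line; nearly all actives have a fitted effect of over 55% in size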
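Toxicity toward the 2HG-producing NT line was scored as %Activity, normalised to DMSO and no-cell wells, from CellTiter-Glo luminescence after 48 hours' treatment.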
KB-3-1 tox: kills parental KB-3-1 adenocarcinoma cells | Potency, µM (doses to about 46.1 µM), hits mostly cytotoxic | KB-3-1 viability, CellTiter-Glo ATP luminescence, 72 h | AID 1347075 | 400,000 tested, 1.4% active; note: nearly all actives have a fitted effect of over 60% in size
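KB-3-1 parental drug-naive adenocarcinoma cells in DMEM/10% FBS, incubated 72 h at 37 C with pin-transferred compounds across a concentration series. Viability by CellTiter-Glo luminescence; concentration-response curves fitted after normalization.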
Hits are given with their value; n = inactive; u = inconclusive; x = no result given; ! = not active in a repeat; [ ] = dose if it differs, or a comment. Calls come from the whole dose curve; as a rule, active = well fitted curve in the direction sought with a large enough effect; inconclusive = small, poorly fitted or top-dose-only effect, or another doubt; inactive = no such curve, though single readings can be large; an effect the other way counts as inactive or inconclusive.

SMILES	KB-V1 MDR tox	TDP1 cell CPT	TDP1 cell noCPT	HT1080 IDH1KD tx	HT1080-NT tox	KB-3-1 tox
Cc1cc(C)c(C)c(S(=O)(=O)NCC(=O)NCc2ccco2)c1C	18µM	n	n	n	n	n
CCOc1ccccc1NC(=O)C(=O)N/N=C/c1cc(Br)ccc1O	n	u	10µM	u	u	u
Cc1nn(-c2ccccc2)c(N)c1N=Nc1cccc(S(=O)(=O)N2CCOCC2)c1	4.11µM	u	16.4µM	u	u	u
O=c1c2cc3c(nc2ncn1Cc1ccccc1F)CCCC3	n	18µM	u	x	x	n
O=C(N/N=C/c1ccccc1O)c1ccncc1	n	4.6µM!	3.7µM	u	u	n
CC1(C)Cc2c(sc3c2c(=N)n(Cc2ccco2)c(=O)n3CC(=O)Nc2cccc(Cl)c2)CO1	n	u	21µM	n	n	n
Brc1ccc(CSc2nnc(Cc3c[nH]c4ccccc34)o2)cc1	18µM	u	u	n	n	n
CCOc1cccc(-c2cc(C(=O)Nc3ccon3)c3ccccc3n2)c1	16µM	u	9.2µM	n	n	n
CCOC(=O)c1ccc(N2C(=O)C3ON(c4ccccc4)C(c4ccco4)C3C2=O)cc1 (stereo not drawn)	n	n	n	n	n	n
COc1ccccc1NC(=O)C(Cc1ccccc1)NS(=O)(=O)c1ccc2c(c1)CCN2C(C)=O (stereo not drawn)	n	n	n	x	x	n
Cc1ccc(S(=O)(=O)Nc2ccc3c(c2)C(=O)N([C@H](C)CO)C[C@H](C)[C@H](CN(C)C(=O)Nc2cccc4ccccc24)OCCCC[C@@H](C)O3)cc1	u	21µM	15µM	n	n	n
O=C(Cc1ccc([N+](=O)[O-])cc1)NCc1ccc2c(c1)OCO2	n	n	n	n	n	n
O=C(NCC1CCCO1)c1ccccc1 (stereo not drawn)	n	n	n	n	n	n
Cc1ccc(/C([O-])=C(/C(=S)NCc2ccccc2)[n+]2ccccc2)cc1[N+](=O)[O-]	n	n	u	n	n	n
Brc1ccc(-c2ncc3ccccn23)cc1	n	n	n	n	n	n
Cc1ccc(NC(=O)C2CCCN(c3ncnc4onc(C)c34)C2)cc1Cl (stereo not drawn)	n	10.3µM	16.4µM	x	x	n
COc1cc(/C=N/NC2=NS(=O)(=O)c3ccccc32)cc(OC)c1OC	n	n	n	n	n	n
CCN(CC)CCCC(C)NC(=O)c1cccc(S(=O)(=O)N2CCc3ccccc32)c1 (stereo not drawn)	n	n	n	n	n	n
O/N=C/c1cn(-c2ccccc2)nc1-c1ccccc1	n	u	u	u	n	n
COc1cc2c(cc1OC)-c1cc(Nc3ccc(N(C)C)cc3)nc(=O)n1CC2	n	n	u	n	n	n
O=Nc1ccc(O)c2ncccc12	23.1µM	0.581µM	0.92µM	u	11.6µM	20.6µM
O=C(COc1ccc(Br)cc1CO)N1CCCc2ccccc21	u	n	26µM	n	n	n
Cc1ccc(CN(Cc2ccco2)C(=O)COc2ccc(C)c(C)c2)cc1	u	23.1µM	16.4µM	x	x	u
Cc1ccc(C(=O)NC(=S)N2CC(C)OC(C)C2)cc1[N+](=O)[O-] (stereo not drawn)	u	u	u	2.82µM	3.55µM	n
Cn1cc(C(c2ccccn2)c2cn(C)c3ccccc23)c2ccccc21	n	u	u	u	u	n
SMILES	KB-V1 MDR tox	TDP1 cell CPT	TDP1 cell noCPT	HT1080 IDH1KD tx	HT1080-NT tox	KB-3-1 tox
O=C(Nc1cccnc1)c1ccco1	n	u	23µM	u	n	n
Cc1ccc(-n2nc3c(N4CCC(C(=O)NC5CCCCC5)CC4)nnc(C)c3c2C)cc1	n	u	12µM	x	x	n
CC(C)OC(=O)c1cc2c(ccn2C)n1CC(=O)N(Cc1ccccc1)c1ccccc1	15µM	u	16µM	n	n	u
CCN(CC)c1cc(C)c2cc(NC(=O)/C=C/c3ccccc3OC(C)C)ccc2n1	n	u	23.1µM	x	x	n
O=C(N/N=C/c1cccc2ccccc12)c1ccncc1	u	n	n	n	n	n
COc1ccc(Cl)cc1NC(=O)CCCN1C(=O)C(c2ccccc2)Oc2cccnc21 (stereo not drawn)	n	18µM	23µM	x	x	u
CC1(C)Cc2ccccc2C(NN=C2CCCC2)=N1	n	n	n	n	n	n
O=C(NC1CCCCC1)C(c1ccccc1)N(Cc1ccc2c(c1)OCO2)C(=O)c1cnsn1 (stereo not drawn)	n	21µM	u	n	n	n
Clc1cccc(CN2CCCCCC2)c1	n	n	n	n	n	n
COc1cccc(Cn2c(=O)c(-c3ccc(F)c(F)c3)nc3cncnc32)c1	x	n	u	x	x	x
COc1ccccc1CNC(=O)Cc1c(C)c2c(cc(C)c3c(C)c(C)oc32)oc1=O	x	n	n	x	x	x
COc1ccc(N(Cc2cccs2)C(=O)c2ccccc2C)cc1	u	11.6µM	13µM	x	x	n
CC(C)(C)OC(=O)N1CCC(c2c(C(=O)NCCc3ccsc3)cnn2-c2ccccc2Cl)CC1	n	u	u	x	x	n
Cc1ccc(-n2ncc(C(=O)NCCCN3CCc4ccccc4C3)c2C2CCN(C(=O)OC(C)(C)C)CC2)cc1C	n	u	u	x	x	n
NC(=O)c1c(NC(NC(=O)c2ccco2)(C(F)(F)F)C(F)(F)F)sc2c1CCCC2	n	n	n	n	n	n
CCOC(=O)c1sc2nc(C)nc(NCc3ccc(Cl)cc3)c2c1C	u	12µM	21µM	u	u	u
CN(C)CCC(=O)N1c2ccccc2Sc2ccc(Cl)cc21	n	n	n	u	n	n
COc1cccc(CN2CCCC(N3CCc4ccccc4C3)C2)c1O (stereo not drawn)	n	n	n	n	n	n
CS(=O)(=O)c1ccccc1C(=O)N(CCC1=CCCCC1)c1c(N)n(Cc2ccccc2)c(=O)[nH]c1=O	n	29µM	u	n	n	n
COC(=O)c1cccc(NC(=O)CSc2nnc(-c3ccco3)o2)c1	u	n	n	n	n	n
